NOMO-1 viab = NOMO-1 AML cell viability reduction, primary screen, STK33 inhibitor project, CellTiter-Glo luminescence; NOMO-1 AML viability, 72 h; inhibition, % (test concentration not listed); 37,000 tested, 7.5% active; AID 2330, 2010; in the data active = inhibition above about 80%
U2OS ROS induce = ROS inducers in U2OS cancer cells, primary screen, cell-based, H2DCF-DA fluorescence; U2OS ROS induction; ROS induction (% of piperlongumine), % at 10 µM; 46,000 tested, 2% active; AID 624156, 2012; in the data active = ROS induction above about 79%, passing the limit was not always enough
Of the large screens only hits and unclear results are named; the others gave an inactive call. The sample as a whole holds a higher share of hits than the screen did.

Cc1cc(NS(=O)(=O)c2ccc(NC(=O)c3oc4cc(C)c(C)cc4c3C)cc2)nc(C)n1	none
C[C@@H]1CN([C@H](C)CO)C(=O)c2cc(NC(=O)C3CCCCC3)ccc2O[C@H]1CN(C)C(=O)Nc1cccc2ccccc12	none
C[C@@H]1CCCCO[C@@H](CN(C)C(=O)Nc2cccc3ccccc23)[C@@H](C)CN([C@H](C)CO)C(=O)c2cc(NS(=O)(=O)c3ccc(F)cc3)ccc2O1	none
C[C@@H]1CN([C@H](C)CO)C(=O)Cc2cc(NS(=O)(=O)c3cccs3)ccc2O[C@@H]1CN(C)Cc1ccc(Cl)c(Cl)c1	none
COc1ccc(C#Cc2ccc3c(c2)[C@]2(C(=O)N3)[C@H](C(=O)N3CCN(c4ncccn4)CC3)[C@H]3C(=O)O[C@H](c4ccccc4)[C@H](c4ccccc4)N3[C@@H]2c2ccccc2OCCO)cc1	none (no result: NOMO-1 viab)
O=C1O[C@H](c2ccccc2)[C@H](c2ccccc2)N2[C@H]1[C@@H](C(=O)O)[C@]1(C(=O)Nc3ccc(C#CC4(O)CCCCCC4)cc31)[C@H]2c1ccc(OCCO)cc1	none (no result: NOMO-1 viab)
Cc1cc(C)c(NC(=O)CSc2nc3ccc(NC(=O)c4ccccc4Cl)cc3s2)c(C)c1	none
CC1=CCC[C@@H]2[C@@](C)(CCc3ccoc3)[C@H](C(=O)O)CC[C@@]12C	none
CC(=O)c1cccc(NC(=O)COc2ccccc2C(=O)Nc2ccc3c(c2)oc2ccccc23)c1	none
O=C(NCCC(c1ccccc1)c1ccccc1)c1cc2ccccc2c(=O)o1	U2OS ROS induce 154
C[C@H]1CN([C@@H](C)CO)C(=O)c2cccc(NC(=O)CCCCCC(=O)Nc3ccccc3N)c2O[C@@H]1CN(C)S(=O)(=O)c1ccc(Cl)cc1	NOMO-1 viab 103
Cc1ccc(S(=O)(=O)N(C)C[C@H]2Oc3ccc(NC(=O)Nc4ccc5c(c4)OCO5)cc3CC(=O)N([C@@H](C)CO)C[C@@H]2C)cc1	none
O=C1O[C@@H](c2ccccc2)[C@@H](c2ccccc2)N2[C@@H](c3ccc(OCCO)cc3)[C@]3(C(=O)Nc4ccc(C#CC5(O)CCCCCC5)cc43)[C@@H](C(=O)N3CCCCCCC3)[C@H]12	U2OS ROS induce 135 (no result: NOMO-1 viab)
C[C@@H]1CN([C@H](C)CO)C(=O)CCCn2nncc2CO[C@@H]1CN(C)Cc1ccccc1	none (no result: NOMO-1 viab)
CCOC(=O)c1cc(C#N)c(N2CCN(C(=O)c3snnc3C)CC2)nc1C(F)(F)F	none
Cc1cc(C)c(C(=O)N2Cc3ccccc3NC2=S)c(C)c1	none
CNC[C@H]1OCCCC[C@@H](C)Oc2ccc(NS(=O)(=O)c3ccc(Cl)cc3)cc2C(=O)N([C@H](C)CO)C[C@@H]1C	none
C[C@@H]1CCCCO[C@@H](CN(C)Cc2ccc(C(F)(F)F)cc2)[C@@H](C)CN([C@H](C)CO)C(=O)c2cc(NS(=O)(=O)c3cccs3)ccc2O1	NOMO-1 viab 110
C[C@@H]1CCCCO[C@@H](CN(C)S(=O)(=O)c2cccs2)[C@@H](C)CN([C@H](C)CO)C(=O)c2cc(NS(=O)(=O)c3ccc(Cl)cc3)ccc2O1	NOMO-1 viab 86
Cc1c(C#N)c(SCc2cccc(C(F)(F)F)c2)nc2ccccc12	none
Cc1ccc(S(=O)(=O)Nc2ccc3c(c2)C(=O)N([C@H](C)CO)C[C@H](C)[C@H](CN(C)S(=O)(=O)c2cccs2)OCCCC[C@@H](C)O3)cc1	none
COC(=O)CCCCCCC(=O)N/N=C/c1cc(O)ccc1O	none (no result: NOMO-1 viab)
COc1ccc(S(=O)(=O)N(C)C[C@H]2OCCCC[C@@H](C)Oc3ccc(NS(=O)(=O)c4cccs4)cc3C(=O)N([C@H](C)CO)C[C@@H]2C)cc1	none
CC(C)(C)c1ccc(S(=O)(=O)N2CCN(c3ccc([N+](=O)[O-])c(NCc4cccnc4)c3)CC2)cc1	U2OS ROS induce 98.4
C[C@H](CO)N1C[C@H](C)[C@@H](CN(C)Cc2ccc3c(c2)OCO3)Oc2c(NC(=O)Nc3ccc(C(F)(F)F)cc3)cccc2C1=O	NOMO-1 viab 104
C[C@@H]1CN([C@H](C)CO)C(=O)Cc2cc(NC(=O)C3CC3)ccc2O[C@H]1CN(C)Cc1ccc(C(=O)Nc2ccccc2N)cc1	none
C[C@H](CO)N1C[C@H](C)[C@@H](CN(C)C(=O)Nc2ccc(C(F)(F)F)cc2)Oc2ccc(NC(=O)Nc3ccccc3)cc2C1=O	none
C[C@@H]1CCCCO[C@H](CN(C)Cc2ccncc2)[C@@H](C)CN([C@H](C)CO)C(=O)c2cc(NS(=O)(=O)c3ccc(F)cc3)ccc2O1	none
COc1ccc(NC(=O)COc2ccccc2Cl)cc1NC(=O)c1ccco1	none (no result: U2OS ROS induce)
C[C@@H]1CN([C@H](C)CO)C(=O)c2cc(NC(=O)Nc3ccc(F)cc3)ccc2O[C@@H]1CN(C)C(=O)Nc1ccc(C(F)(F)F)cc1	none
COc1ccc(NC(=O)Nc2ccc3c(c2)C(=O)N([C@H](C)CO)C[C@@H](C)[C@@H](CN(C)C(=O)Nc2ccc(C(F)(F)F)cc2)O3)cc1	none
O=C(O)C1Cc2ccccc2C1	none
O=C1O[C@H](c2ccccc2)[C@H](c2ccccc2)N2[C@H]1[C@@H](C(=O)N1CCCCCCC1)[C@]1(C(=O)Nc3ccc(C#CC4(O)CCCCCC4)cc31)[C@H]2c1ccccc1OCCO	none (no result: NOMO-1 viab)
O=C1O[C@@H](c2ccccc2)[C@@H](c2ccccc2)N2[C@@H](c3ccccc3OCCO)[C@]3(C(=O)Nc4ccc(C#CCCO)cc43)[C@@H](C(=O)N3CCN(c4ncccn4)CC3)[C@H]12	U2OS ROS induce 94.0 (no result: NOMO-1 viab)
C[C@@H]1CN([C@H](C)CO)C(=O)Cc2cc(NC(=O)Nc3cccc4ccccc34)ccc2O[C@H]1CN(C)S(=O)(=O)c1ccccc1	none
CN(Cc1ccccc1)C(=O)CSc1nc(NCc2ccc(Cl)cc2)c2ccccc2n1	none (no result: NOMO-1 viab)
Cc1ccc2c(C)c(C(=O)Nc3sc4c(c3C(=O)NCC3CCCO3)CCCC4)oc2c1 (stereo not drawn)	NOMO-1 viab 114.4 (no result: U2OS ROS induce)
